Test results from ChEMBL document CHEMBL1961873, “Compounds: GSK PKIS; Assays: Nanosyn kinase panel” (2012).

biological target: 5'-AMP-activated protein kinase catalytic subunit alpha-2 (Homo sapiens) (UniProt P54646); settings: at 1 µM
Sequence (P54646 whole entry, looked up): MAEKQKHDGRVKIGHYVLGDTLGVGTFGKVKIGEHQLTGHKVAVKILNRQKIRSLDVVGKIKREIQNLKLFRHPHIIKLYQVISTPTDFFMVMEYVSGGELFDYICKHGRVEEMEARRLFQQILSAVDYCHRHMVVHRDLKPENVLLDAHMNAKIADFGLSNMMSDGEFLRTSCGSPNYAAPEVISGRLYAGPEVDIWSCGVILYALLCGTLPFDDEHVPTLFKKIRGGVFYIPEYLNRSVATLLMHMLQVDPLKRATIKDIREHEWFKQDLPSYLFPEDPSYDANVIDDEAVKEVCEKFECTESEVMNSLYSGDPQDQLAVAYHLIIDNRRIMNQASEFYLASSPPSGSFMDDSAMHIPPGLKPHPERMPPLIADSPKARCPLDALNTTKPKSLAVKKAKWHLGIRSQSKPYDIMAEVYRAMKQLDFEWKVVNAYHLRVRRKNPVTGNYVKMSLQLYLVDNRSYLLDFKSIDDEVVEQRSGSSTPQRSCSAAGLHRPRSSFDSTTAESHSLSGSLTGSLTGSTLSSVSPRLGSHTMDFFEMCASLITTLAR

Structure (SMILES)	inhibition [%]
Nc1nonc1-c1nc2cnccc2n1C1CCCCC1	3.46
COc1cc2c(cc1Nc1nc(Nc3ccsc3C(N)=O)c3cc[nH]c3n1)N(C(=O)CN(C)C)CCC2	2.09
CCn1c(-c2nonc2N)nc2c(C#CC(C)(C)O)nc(O[C@@H](CN)c3ccccc3)cc21	68.1
NS(=O)(=O)c1ccc(-c2ccc3c(NC(=O)C4CC4)n[nH]c3c2)cc1	5.62
CCn1c(-c2nonc2N)nc2c(C#CC(C)(C)O)ncc(OC[C@@H]3CCCN3)c21	4.25
Cc1cc(-c2ccco2)cc(C)c1/C=C/c1cncc(-c2nn[nH]n2)c1	2.58
CCn1c(-c2nonc2N)nc2c(C#CCN)ncc(OCCCN)c21	2.16
Fc1ccc(-c2ncn(C3CCNCC3)c2-c2ccnc(Oc3ccccc3)n2)cc1	-1.95
NC(=O)c1sc(-n2cnc3cc(C(F)(F)F)ccc32)cc1OCc1ccccc1Br	4.05
NS(=O)(=O)c1ccc(N/C=C2\C(=O)Nc3ccc4ncsc4c32)cc1	42.8
COc1cc(C=NNc2ncnc3c2cnn3Cc2ccccc2)ccc1O	-3.45
CCn1c(-c2nonc2N)nc2c(C#CC(C)(C)O)ncc(OCC3CCNCC3)c21	16.1
COc1cccc(COc2cc(-n3cnc4ccccc43)sc2C(N)=O)c1	1.39
COc1cccc(-n2ncc3c(N/N=C/c4ccncc4)ncnc32)c1	7.87

biological target: T1, NUAK family SNF1-like kinase 1 (Homo sapiens) (UniProt O60285); settings: at 0.1 µM
T1 sequence (whole entry): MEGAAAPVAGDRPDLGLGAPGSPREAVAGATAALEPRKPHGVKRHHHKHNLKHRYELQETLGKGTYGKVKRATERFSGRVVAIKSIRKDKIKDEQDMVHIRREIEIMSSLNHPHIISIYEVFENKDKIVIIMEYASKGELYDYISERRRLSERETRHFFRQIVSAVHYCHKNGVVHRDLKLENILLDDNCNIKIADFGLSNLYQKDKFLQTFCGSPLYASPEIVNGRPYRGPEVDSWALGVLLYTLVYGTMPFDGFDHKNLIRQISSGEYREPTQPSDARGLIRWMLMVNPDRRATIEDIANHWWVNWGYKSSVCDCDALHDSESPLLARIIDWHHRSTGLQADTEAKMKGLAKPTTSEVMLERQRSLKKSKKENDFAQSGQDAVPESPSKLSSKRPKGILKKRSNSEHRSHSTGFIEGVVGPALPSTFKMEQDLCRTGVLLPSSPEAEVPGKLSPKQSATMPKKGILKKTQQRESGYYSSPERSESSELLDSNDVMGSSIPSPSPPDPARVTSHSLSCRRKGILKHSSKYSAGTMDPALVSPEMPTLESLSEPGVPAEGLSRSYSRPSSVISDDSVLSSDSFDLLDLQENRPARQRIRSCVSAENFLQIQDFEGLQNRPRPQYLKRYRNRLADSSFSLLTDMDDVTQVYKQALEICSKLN

Structure (SMILES)	inhibition [%]
Nc1nonc1-c1nc2cnccc2n1C1CCCCC1	0.83
COc1cc2c(cc1Nc1nc(Nc3ccsc3C(N)=O)c3cc[nH]c3n1)N(C(=O)CN(C)C)CCC2	1.84
CCn1c(-c2nonc2N)nc2c(C#CC(C)(C)O)nc(O[C@@H](CN)c3ccccc3)cc21	24.4
NS(=O)(=O)c1ccc(-c2ccc3c(NC(=O)C4CC4)n[nH]c3c2)cc1	3.06
CCn1c(-c2nonc2N)nc2c(C#CC(C)(C)O)ncc(OC[C@@H]3CCCN3)c21	6.58
Cc1cc(-c2ccco2)cc(C)c1/C=C/c1cncc(-c2nn[nH]n2)c1	-1.33
CCn1c(-c2nonc2N)nc2c(C#CCN)ncc(OCCCN)c21	6.71
Fc1ccc(-c2ncn(C3CCNCC3)c2-c2ccnc(Oc3ccccc3)n2)cc1	-1.26
NC(=O)c1sc(-n2cnc3cc(C(F)(F)F)ccc32)cc1OCc1ccccc1Br	-0.04
NS(=O)(=O)c1ccc(N/C=C2\C(=O)Nc3ccc4ncsc4c32)cc1	59.2
COc1cc(C=NNc2ncnc3c2cnn3Cc2ccccc2)ccc1O	7.72
CCn1c(-c2nonc2N)nc2c(C#CC(C)(C)O)ncc(OCC3CCNCC3)c21	6.78
COc1cccc(COc2cc(-n3cnc4ccccc43)sc2C(N)=O)c1	-2.73
COc1cccc(-n2ncc3c(N/N=C/c4ccncc4)ncnc32)c1	16.1

biological target: T1, NUAK family SNF1-like kinase 1 (Homo sapiens); settings: at 1 µM

Structure (SMILES)	inhibition [%]
Nc1nonc1-c1nc2cnccc2n1C1CCCCC1	6.7
COc1cc2c(cc1Nc1nc(Nc3ccsc3C(N)=O)c3cc[nH]c3n1)N(C(=O)CN(C)C)CCC2	1.85
CCn1c(-c2nonc2N)nc2c(C#CC(C)(C)O)nc(O[C@@H](CN)c3ccccc3)cc21	69.6
NS(=O)(=O)c1ccc(-c2ccc3c(NC(=O)C4CC4)n[nH]c3c2)cc1	8.32
CCn1c(-c2nonc2N)nc2c(C#CC(C)(C)O)ncc(OC[C@@H]3CCCN3)c21	34.4
Cc1cc(-c2ccco2)cc(C)c1/C=C/c1cncc(-c2nn[nH]n2)c1	-1.37
CCn1c(-c2nonc2N)nc2c(C#CCN)ncc(OCCCN)c21	10.4
Fc1ccc(-c2ncn(C3CCNCC3)c2-c2ccnc(Oc3ccccc3)n2)cc1	2.38
NC(=O)c1sc(-n2cnc3cc(C(F)(F)F)ccc32)cc1OCc1ccccc1Br	2.91
NS(=O)(=O)c1ccc(N/C=C2\C(=O)Nc3ccc4ncsc4c32)cc1	69.1
COc1cc(C=NNc2ncnc3c2cnn3Cc2ccccc2)ccc1O	27.6
CCn1c(-c2nonc2N)nc2c(C#CC(C)(C)O)ncc(OCC3CCNCC3)c21	37.2
COc1cccc(COc2cc(-n3cnc4ccccc43)sc2C(N)=O)c1	8.04
COc1cccc(-n2ncc3c(N/N=C/c4ccncc4)ncnc32)c1	54.6

biological target: T2, Serine/threonine-protein kinase BRSK1 (Homo sapiens) (UniProt Q8TDC3); settings: at 0.1 µM
T2 sequence (whole entry): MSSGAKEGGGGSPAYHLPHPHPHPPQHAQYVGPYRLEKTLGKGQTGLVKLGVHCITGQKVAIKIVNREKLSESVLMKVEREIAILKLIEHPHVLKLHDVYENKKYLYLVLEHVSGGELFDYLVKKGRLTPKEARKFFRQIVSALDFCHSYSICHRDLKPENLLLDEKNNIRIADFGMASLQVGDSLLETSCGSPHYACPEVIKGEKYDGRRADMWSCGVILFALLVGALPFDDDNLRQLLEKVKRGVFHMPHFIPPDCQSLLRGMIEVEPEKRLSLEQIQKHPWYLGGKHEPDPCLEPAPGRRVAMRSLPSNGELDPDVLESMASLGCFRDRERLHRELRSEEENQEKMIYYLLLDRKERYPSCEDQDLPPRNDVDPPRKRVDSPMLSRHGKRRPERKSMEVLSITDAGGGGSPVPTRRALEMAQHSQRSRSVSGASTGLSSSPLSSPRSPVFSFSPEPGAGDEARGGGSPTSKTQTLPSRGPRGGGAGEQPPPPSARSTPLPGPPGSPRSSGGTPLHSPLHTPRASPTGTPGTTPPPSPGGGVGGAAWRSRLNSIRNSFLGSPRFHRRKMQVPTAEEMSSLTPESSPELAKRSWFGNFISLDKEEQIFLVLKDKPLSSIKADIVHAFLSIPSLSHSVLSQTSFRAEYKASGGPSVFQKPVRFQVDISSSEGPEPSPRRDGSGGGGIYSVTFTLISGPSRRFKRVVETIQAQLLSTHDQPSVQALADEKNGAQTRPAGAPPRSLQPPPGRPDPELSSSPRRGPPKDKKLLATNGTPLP

Structure (SMILES)	inhibition [%]
Nc1nonc1-c1nc2cnccc2n1C1CCCCC1	-0.55
COc1cc2c(cc1Nc1nc(Nc3ccsc3C(N)=O)c3cc[nH]c3n1)N(C(=O)CN(C)C)CCC2	0.07
CCn1c(-c2nonc2N)nc2c(C#CC(C)(C)O)nc(O[C@@H](CN)c3ccccc3)cc21	6.66
NS(=O)(=O)c1ccc(-c2ccc3c(NC(=O)C4CC4)n[nH]c3c2)cc1	3.64
CCn1c(-c2nonc2N)nc2c(C#CC(C)(C)O)ncc(OC[C@@H]3CCCN3)c21	-0.75
Cc1cc(-c2ccco2)cc(C)c1/C=C/c1cncc(-c2nn[nH]n2)c1	-0.09
CCn1c(-c2nonc2N)nc2c(C#CCN)ncc(OCCCN)c21	4.54
Fc1ccc(-c2ncn(C3CCNCC3)c2-c2ccnc(Oc3ccccc3)n2)cc1	-0.19
NC(=O)c1sc(-n2cnc3cc(C(F)(F)F)ccc32)cc1OCc1ccccc1Br	1.16
NS(=O)(=O)c1ccc(N/C=C2\C(=O)Nc3ccc4ncsc4c32)cc1	17.6
COc1cc(C=NNc2ncnc3c2cnn3Cc2ccccc2)ccc1O	-0.74
CCn1c(-c2nonc2N)nc2c(C#CC(C)(C)O)ncc(OCC3CCNCC3)c21	0.32
COc1cccc(COc2cc(-n3cnc4ccccc43)sc2C(N)=O)c1	-0.43
COc1cccc(-n2ncc3c(N/N=C/c4ccncc4)ncnc32)c1	11.2
